Several values for one entry are separate records, joined by “and”; a condition that tells them apart may be missing. Identical values can stand only once. Among all 420,000 compounds or so, about 64,000 (15%) were called active. A call without a number means that no potency is given here. Roughly 27% stayed inconclusive and do not appear here. The call rests on the fitted dose curve; in most records, active means well fitted inhibition curve with a large enough effect; inconclusive means small, poorly fitted or top-dose-only effect; inactive means flat fitted curve, though single readings scatter. Many of the other results were omitted from the sample, so actives are more common in it than they were.
Test: qHTS for Inhibitors of human tyrosyl-DNA phosphodiesterase 1 (TDP1): qHTS in cells in absence of CPT; further: nearly all actives have a fitted effect of over 55% in size
Settings: DT40 Tdp1-/- hTDP1 cells, no CPT, ATP luminescence, 48 h; series mostly up to 46.2 µM
Procedure, shortened: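 Cells were dispensed at 400 per well, compounds added by pin tool, plates incubated ≥48 hr at 37 °C, then CellTiter-Glo added for 30 min at room temperature before luminescence reading. Line: DT40 Tdp1-/- complemented with hTDP1; camptothecin omitted.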
Potency means the concentration at half of the fitted maximal effect.

SMILES	Potency	activity change, negative = growth inhibition
CN1CCC(N(C)Cc2cccnc2)CC1	inactive	
COc1ccc(NC(=O)N2Cc3ccccc3-n3nncc3C2)cc1	inactive	
Cc1ccc(C)c(NS(=O)(=O)c2ccc(OCC(=O)NCc3cccnc3)cc2)c1	inactive	
O=c1c2ccccc2nc(/C=C/c2ccc(F)cc2)n1-c1ccccc1O	16.4 µM (active)	
c1csc(CN2CC3(CCNCC3)C2)n1	inactive	
COc1ccc(CNC(=O)c2cc3c(-c4ccccc4F)nn(C)c3s2)c(OC)c1	6.51 µM (active)	
c1ccc(CC2CCCCN2)cc1 (stereo not drawn)	inactive	
Cc1ccsc1C(=O)C1CCCN(Cc2ccc(O)cc2)C1 (stereo not drawn)	inactive	
C=C(C)C1(CCCC)C(=O)NC(=S)NC1=O	inactive	
NCC(O)c1ccc(O)cc1 (stereo not drawn)	inactive	
Cc1ccc(Cn2c(C)c3cnn(CC(=O)N4CCC5(CC4)OCCO5)c(=O)c3c2C)cc1	14.6 µM (active)	
CC(=O)c1ccc(S(=O)(=O)N2CCN(c3nc4c(C)c(C)ccc4cc3C#N)CC2)cc1	12.6 µM (active)	
Cc1cccc(Cn2cccc(C(=O)Nc3ccc4c(c3)OCCO4)c2=O)c1	20.6 µM (active)	
CC[C@]1(O)C(=O)OCc2c1cc1n(c2=O)Cc2cc3ccccc3nc2-1	0.0211 µM (active)	
CCCCCCCCCCCCn1ccc(=N)cc1	0.411 µM (active)	
Cc1cc(C=C2C(=O)NC(=O)NC2=O)c(C)n1-c1ccncc1	inactive	
ClCCN(CCCl)c1ccc(C=Nc2ccc(/C=C/c3ccnc4ccccc34)cc2)cc1	11.2 µM (active)	
O=c1[nH]c(=S)[nH]c(O)c1/C=C1\C=Nc2ccccc21	9.2 µM (active)	
O=C1/C(=C\c2ccc3c(c2)OCO3)N2CCC1CC2	inactive	
COc1ccc(-c2cc(NC=O)c3ncc(-c4cc(OC)c(OC)c(OC)c4)n3c2)c(OC)c1	0.82 µM (active)	
COC(=O)C1=C(c2cccc(OCc3ccccc3)c2)C[C@@H]2CC[C@H]1N2C(=O)NNCc1ccccc1	10.3 µM (active)	
Cc1ccc(NC(=O)CN(C)CC(=O)Nc2cccc(F)c2)cc1[N+](=O)[O-]	1.16 µM (active)	
CN(C(=O)CSc1nc2ccc(NC(=O)COc3ccccc3)cc2s1)c1ccccc1	11.6 µM (active)	
CC(Cc1ccccc1)NC=O (stereo not drawn)	inactive	
Cn1cc(/C=C/c2nc3ccccc3c(=O)n2-c2ccccc2)c2ccccc21	8.2 µM (active)	

SMILES	Potency	activity change, negative = growth inhibition
c1ccc(C(CN2CCCCC2)c2ccccc2)cc1	inactive	
CCC/C(=N\O)c1c[nH]c2ccccc12	inactive	
CC(=NCc1ccc2c(c1)OCO2)c1c(O)[nH]c(=O)[nH]c1=O	inactive	
CCOC(=O)[C@]12Cc3cc(OC)ccc3[C@H]1N(C(C)C)C(=O)c1ccccc12	6.51 µM (active)	
O=C1C2CCN(CC2)C1(CO)CO	5.96 µM (active) and 4.61 µM (active)	
Cc1cc2ccccn2c1C(C[N+](=O)[O-])c1c(F)cccc1Cl (stereo not drawn)	14.6 µM (active)	
NS(=O)(=O)c1ccc(CCNC(=O)c2ccc(Cl)c(S(=O)(=O)N3CCCCCC3)c2)cc1	23.1 µM (active)	
CCOC(=O)CNC(=O)N1Cc2cc(N3CCCCC3)ccc2-n2nncc2C1	inactive	
CCCCC/C=C\C/C=C\C/C=C\CCCCCCC(=O)NCCO		-2.66% [at 4.12 µM] (inactive)
O=[N+]([O-])c1ccc(Cl)c(Cl)c1	inactive	
COc1ccc(N=Cc2c(O)n(C)c(=O)[nH]c2=O)cc1	inactive	
Cc1cc(-c2ccc(N)c(C)c2)ccc1N	inactive	
CC[N+]1(C)CCCC(OC(=O)C(O)(c2ccccc2)c2ccccc2)C1 (stereo not drawn)	inactive	
CCOCCCNC(=O)c1c(NC(=O)c2nc(SC)ncc2Cl)sc2c1CCCC2	11.6 µM (active)	
CC(C)(c1ccc(OC[C@@H]2CO2)cc1)c1ccc(OC[C@H]2CO2)cc1	11.9 µM (active)	
COc1ccccc1N=Nc1c(O)[nH]c(=S)[nH]c1=O	inactive	
C=CCN1C(=O)NC(=O)/C(=C/c2ccc(OCC(=O)Nc3ccc(C)cc3)cc2)C1=O	inactive	
COc1cc(-n2c(=S)[nH]c3ccc(C)cc3c2=O)c(Cl)cc1Cl	18.4 µM (active)	
C[C@@]12CCC3C(CC[C@@H]4CC(O)CC[C@@]34C)C1CCC2O (stereo partly drawn)	inactive	
CCOC(=O)[C@]12Cc3ccccc3[C@H]1N(C1CCCCC1)C(=O)c1cc(OC)ccc12	3.66 µM (active)	
CCOc1ccc(-c2cc(C)[n+](CCN(CC)CC)c(-c3ccc(OCC)cc3)c2)cc1	0.184 µM (active)	
C=CC12CN(C)[C@@H]3C4CO[C@H](C[C@H]41)[C@]1(C(=O)Nc4ccccc41)[C@@H]32 (stereo partly drawn)	inactive	
CO[C@@H]1C[C@@H](C[C@H]2CC[C@H](C)[C@@H]([C@@H](C)C(=O)O)O2)O[C@]2(O[C@](C)([C@H]3CC[C@@](C)(C4OC([C@H]5O[C@@](O)(CO)[C@H](C)C[C@@H]5C)C[C@@H]4C)O3)C[C@H]2C)[C@@H]1C (stereo partly drawn)	0.588 µM (active)	
CC(C)c1ccc(-n2c(O)c(/C=N/N3CCOCC3)c(=O)[nH]c2=S)cc1	inactive	
CCOP(=O)(OCC)C(NC(=O)c1ccc(OC)cc1)C(Cl)(Cl)Cl (stereo not drawn)	inactive	

SMILES	Potency	activity change, negative = growth inhibition
CC/C(=N\NC(=O)c1ccccc1O)c1c(O)n(Cc2ccccc2)c(=O)[nH]c1=O	inactive	
ClC(Cl)(Cl)c1ccccc1	inactive	
O=C(Cc1ccccc1[N+](=O)[O-])N1CCN(Cc2ccc3c(c2)OCO3)CC1	inactive	
CC1=CC(=O)C2=C(C)C[C@H](O)[C@H]3[C@H](C)C(=O)O[C@@H]3C12 (stereo partly drawn)	inactive	
CC1CCCCN1Cc1cccnc1 (stereo not drawn)	inactive	
C/C(=C\C=C/[C@@H](C)C(=O)O)[C@H]1CN[C@H](C(=O)O)[C@@H]1CC(=O)O	inactive	
CC1CC=CCC12C(=O)NC(=S)NC2=O (stereo not drawn)	inactive	
CCN(CC)c1ccc([N+](=O)[O-])c2cccnc12	inactive	
Cc1nc2ccc(N3CCN(C)CC3)cc2nc1C	inactive	
OC[C@@H]1CN(Cc2ccncc2)C[C@H](n2cnc3c(N4CCN(c5ccccc5)CC4)ncnc32)O1	2.91 µM (active)	
CC1CNCCN1c1ccc(Cl)cc1 (stereo not drawn)	inactive	
CCOP(=S)(OCC)SCOC(=O)NCC(=O)OC	inactive	
CCC(=NCCCO)c1c(O)n(-c2ccc(OC)cc2)c(=O)[nH]c1=O	inactive	
O=C(C1CCN(S(=O)(=O)c2ccc(Br)s2)CC1)N1CCN(c2ccccc2)CC1	20.6 µM (active)	
CC(=O)N(C1=NCCCS1)c1ccccc1F	inactive	
O=C(c1ccccc1[N+](=O)[O-])N1CCC2(CC1)OCCO2	inactive	
NC(=O)Nc1cccc(C(F)(F)F)c1	inactive	
CC1CCCN1CCC(C(N)=O)(c1ccccc1)c1ccccc1 (stereo not drawn)	inactive	
CCN(CC)C(=O)Oc1ccc(NC(=O)N2CCOCC2)cc1	inactive	
CN1CCN(Cc2ccccc2C(F)(F)F)CC1	inactive	
CC(C)c1ccc(OCC(=O)N2CCCN(C)CC2)cc1	inactive	
Nc1ccc(C(=O)N/N=C2/CN3CCC2CC3)cc1	inactive	
NCCc1ccc(S(=O)(=O)F)cc1	inactive	
c1cc2c(cc1[C@H]1OC[C@H]3[C@@H]1CO[C@@H]3c1ccc3c(c1)OCO3)OCO2	inactive	
O=C(NCC1=C(c2ccc3ccccc3c2)C[C@@H]2CC[C@H]1N2Cc1ccco1)c1cccs1	23.1 µM (active)	

SMILES	Potency	activity change, negative = growth inhibition
c1ccc(CCN2CCC3(CC2)OCCO3)cc1	inactive	
O=C(NC(=S)N1C[C@H]2C[C@H](C1)c1cccc(=O)n1C2)c1ccc(F)cc1	inactive	
COC(=O)CN1C(=O)C2(C(C(=O)OC)=C(N)Oc3ccccc32)C2=C1CC(C)(C)CC2=O (stereo not drawn)	inactive	
N[C@H](Cc1o[nH]c(=O)c1Cl)C(=O)O	inactive	
CCCCCn1c(=O)c(C(=O)NCc2ccccc2)c(O)c2ccccc21	6.51 µM (active)	
Cn1cc(C(=O)OCC(=O)N2CCCC2)c2ccccc21	inactive	
CC(CCC(=O)O)C1CCC2C3C(O)C[C@@H]4CC(O)CC[C@@]4(C)C3CC[C@@]12C (stereo partly drawn)	inactive	
c1ccc2c(c1)[I+]c1ccccc1-2	33.5 nM (active) and 15.8 nM (active) and 126 nM (active)	
COC1C(O)C(C)OC(OC2CCC3(C=O)C(CCC4C3CCC3(C)C(C5=CC(=O)OC5)CCC43O)C2)C1O (stereo not drawn)	0.206 µM (active)	
O=C1NC(=O)N(CCc2ccc(F)cc2)C(=O)/C1=C/C=C/c1ccccc1	6.51 µM (active)	
N#CC1=C(N)Oc2c(c(=O)oc3ccccc23)C1c1ccccc1OC(=O)c1cccs1 (stereo not drawn)	23.1 µM (active)	
Cc1ccc2c(c1)C1CN(C)CCC1N2C(=O)Cn1nnc(-c2ccccc2F)n1 (stereo not drawn)	inactive	
Clc1ccc([C@@H]2C[C@H]3CC[C@@H]2N3)cn1	inactive	
CCOP(=O)(OCC)C(O)c1ccc(OC)cc1OC (stereo not drawn)	inactive	
CC(=O)c1c(O)c(C)c(O)c(Cc2c(O)c3c(c(C(=O)/C=C/c4ccccc4)c2O)OC(C)(C)C=C3)c1O	8.91 µM (active) and 19.8 µM (active) and 13.3 µM (active)	
Nc1ccc([N+](=O)[O-])cc1	inactive	
Fc1ccc(N2CCN(Cc3ccc4c(c3)OCO4)CC2)cc1	inactive	
O=C(COc1ccccc1Cl)Nc1ccc2nc(SCC(=O)N3CCCC3)sc2c1	16.4 µM (active)	
CCN1CCN(c2nc3c(c(=O)[nH]2)CCC3)CC1	inactive	
C[C@@H]1C[C@@H]2O[C@H]2/C=C\C=C\C(=O)Cc2c(Cl)c(O)cc(O)c2C(=O)O1	0.164 µM (active)	
Cn1c(O)c(C=Nc2ccc3c(c2)CCC3)c(=O)n(C)c1=O	inactive	
C[C@@H]1Cn2cnc(C(=O)Nc3ccc(CNC(=O)OC(C)(C)C)cc3)c2C(=O)N1	inactive	
O=c1[nH]c(=O)n(CCc2ccccc2)c(O)c1/C=N/N1CCOCC1	inactive	
